TROY signal inh – blocks TROY-dependent signaling in reporter cells. inhibition, % at 10 µM. AID 1347056. Q293 LMP1-TROYcd NF-kB luciferase reporter, 4 h. actives 0.98% (n = 360,000);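 active = compounds whose plate-normalised and pattern-corrected inhibition of the luciferase reporter signal at the single screening dose is 50% or more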
HSF-1 act – increases HSF-1 driven luciferase reporter signal; AID 504408; actives 1.7% (n = 300,000); activation, % at 9 µM; NIH3T3-HGL HSF-1 luciferase reporter, MG132, 8 h; 100% = twice DMSO control signal;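 active = mean replicate activation of at least 50% with a set share of replicates each reaching 50%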;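 note: 0% = median of the neutral control wells and 100% = twice that signal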
HSP90 inh – inhibitors of HSP90 luciferase refolding in rabbit reticulocyte lysate; luciferase refolding luminescence, 3 h; inhibition, % at 5.6 µM; actives 0.91% (n = 290,000);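 active = inhibition above the screen-wide mean plus 3 SD, computed separately per campaign, cut at about 16% in these data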;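 note: 0% = DMSO wells and 100% = 60 µM geldanamycin wells; inhibitors lower the luminescence because luciferase stays unfolded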
TWEAK-Fn14 inh – blocks TWEAK-Fn14 interaction in a reporter cell assay; AID 1159606; TWEAK-stimulated Fn14 reporter cells, luciferase luminescence, 8 h; inhibition, % at 10 µM; actives 2% (n = 360,000); in the data active = inhibition above about 50%
HSF1 inh – HSF1 inhibition; AID 2098; actives 0.77% (n = 300,000); NIH3T3-HGL HSE-luciferase, MG132-induced, luminescence 8 h; active compounds read low; activity change, negative = inhibition, % at 7.5 µM (by protocol);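 active = more than half of replicate wells show activity change below -50%, luminescence cut by over half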;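 note: luciferase reports HSF-1 transcriptional activity via heat shock element; 0% = median of DMSO wells and -100% = zero luminescence signal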
EBV LMP1 NFkB – reduces LMP1-driven NF-kappaB luciferase signal; LMP1-induced NF-kappaB luciferase reporter cells, luminescence; inhibition, % at 12.5 µM; actives 0.69% (n = 350,000); in the data active = inhibition above about 41%;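 note: 0% = neutral control wells and 100% = reference inhibitor control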
* = called active by the depositor. Rows were chosen to be rich in hits. Some 4.7% of all compounds tested hit in one or more screens of this group.

How did CCCCn1c(O)c(C(C)=Nc2ccc(C(=O)O)cc2)c(=O)[nH]c1=O do in these assays?
TROY signal inh: 1; HSF-1 act: 5; HSP90 inh: 0; TWEAK-Fn14 inh: -13; HSF1 inh: -11; EBV LMP1 NFkB: 6

What do the screens show for `CN(C)c1ccc(CN2CC=C(c3ccc(F)cc3)CC2)cc1`?
TROY signal inh: 25; HSF-1 act: 10; HSP90 inh: -2; TWEAK-Fn14 inh: 3; HSF1 inh: -3; EBV LMP1 NFkB: -4

How did COC1CC(OC2CCC3(C)C(CCC4C3CCC3(C)C(C5=CC(=O)OC5)C(OC(C)=O)CC43O)C2)OC(C)C1OC1OC(COC2OC(CO)C(O)C(O)C2O)C(O)C(O)C1O (stereo not drawn) do in these assays?
HSF-1 act: 9; HSF1 inh: 4

What do the screens show for `CC(=O)OC1N=C(c2ccccc2Cl)c2cc(Br)ccc2NC1=O` (stereo not drawn)?
TROY signal inh: -6; HSF-1 act: 7; HSP90 inh: 2; TWEAK-Fn14 inh: -2; HSF1 inh: 8; EBV LMP1 NFkB: -6

How did CC(C)COC(=O)c1ccccc1C(=O)OCC(C)C do in these assays?
TROY signal inh: -5; HSF-1 act: -8; TWEAK-Fn14 inh: 8; HSF1 inh: 4; EBV LMP1 NFkB: -8

What do the screens show for `CC(=O)C1C(N2CC2)CC2C3CC=C4CC(O)CCC4(C)C3CCC21C` (stereo not drawn)?
TROY signal inh: 5; TWEAK-Fn14 inh: 16; EBV LMP1 NFkB: -1

How did COc1c2c(cc3c1OCO3)CCN(C)C2 do in these assays?
TROY signal inh: 3; TWEAK-Fn14 inh: -13; EBV LMP1 NFkB: 79*

Results for COc1ccc(-n2nnnc2C(CCc2ccccc2)N2CCC(n3c(=O)[nH]c4ccccc43)CC2)cc1 (stereo not drawn) ?
TROY signal inh: 72*; TWEAK-Fn14 inh: 94*

What do the screens show for `Cc1cccc(C)c1-n1nnnc1C(CCc1ccccc1)N1CCC(n2c(=O)[nH]c3ccccc32)CC1` (stereo not drawn)?
TROY signal inh: 81*; TWEAK-Fn14 inh: 107*

Results for Clc1cccc(N2Cc3ccccc3-n3nncc3C2)c1 ?
TROY signal inh: 1; TWEAK-Fn14 inh: 5

Results for C[N+](C)(C)CC#CCOC(=O)Nc1cccc(Cl)c1 ?
TROY signal inh: 1; HSF-1 act: -13; TWEAK-Fn14 inh: 6; HSF1 inh: 2; EBV LMP1 NFkB: 82*

What do the screens show for `NC(Cc1nc2ccccc2[nH]1)c1ccc(Cl)cc1` (stereo not drawn)?
TROY signal inh: 7; HSF-1 act: 88*; HSP90 inh: 0; TWEAK-Fn14 inh: -12; HSF1 inh: 65; EBV LMP1 NFkB: -21

How did C[C@@H]1O[C@@H](O[C@@H]2C=C3CC[C@@H]4C(CC[C@]5(C)[C@@H](c6ccc(=O)oc6)CC[C@]45O)[C@@]3(C)CC2)[C@H](O)[C@H](O)[C@H]1O (stereo partly drawn) do in these assays?
TROY signal inh: 51*; TWEAK-Fn14 inh: 86*; EBV LMP1 NFkB: 82*

How did CC(=O)OC(C)(C)/C=C/C(=O)[C@](C)(O)[C@H]1[C@H](O)C[C@@]2(C)[C@@H]3CC=C4[C@H](C[C@H](O)C(=O)C4(C)C)[C@]3(C)C(=O)C[C@]12C do in these assays?
TROY signal inh: 62*; HSP90 inh: 0; TWEAK-Fn14 inh: 65*; EBV LMP1 NFkB: 51*

How did Cc1ccsc1C(=O)C1CCCN(Cc2ccc(-n3cccn3)cc2)C1 (stereo not drawn) do in these assays?
TROY signal inh: 32; HSF-1 act: -9; HSP90 inh: -1; TWEAK-Fn14 inh: -8; HSF1 inh: 2; EBV LMP1 NFkB: 2

What do the screens show for `COc1ccc(Br)cc1CN1CCN(C(=O)Cc2ccccc2)CC1`?
HSF-1 act: -4; HSP90 inh: 3; TWEAK-Fn14 inh: 82*; HSF1 inh: 5; EBV LMP1 NFkB: -8

How did CCCCNC(=O)c1c(N)n(Cc2ccc3c(c2)OCO3)c2nc3ccccc3nc12 do in these assays?
TROY signal inh: 59*; HSF-1 act: 33; HSP90 inh: -1; TWEAK-Fn14 inh: 51*; HSF1 inh: 9; EBV LMP1 NFkB: -5

How did CC(=O)O[C@@H]1CC[C@]2(C)C3CC[C@]4(C)C(=O)[C@H](O)CC4C3[C@@H](OC(C)=O)C[C@H]2C1 (stereo partly drawn) do in these assays?
TROY signal inh: 30; TWEAK-Fn14 inh: 53*; EBV LMP1 NFkB: 7

How did C[C@@H]1CN([C@H](C)CO)C(=O)CCCn2nncc2CO[C@@H]1CN(C)C(=O)Oc1ccc2ccccc2c1 do in these assays?
TROY signal inh: -8; TWEAK-Fn14 inh: 7; EBV LMP1 NFkB: 6

Assay outcomes: PubChem, several laboratories
